High-throughput results (PubChem BioAssay)
An excerpt weighted towards active compounds, which were near 1.6% of everything screened.
KCNQ2 inh: blocks the rat KCNQ2 potassium channel. CHO-K1 KCNQ2, FluxOR thallium flux, 20 min; active compounds read low. B-score at 10 µM. AID 2156. 310,000 tested, 1.1% active. O88943;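 active = fluorescence ratio B-score at most minus 3 library SDs, with starting brightness B-score within 2 library SDs, cut at about -5.5 in these data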
KCNQ2 pot: enhances the rat KCNQ2 potassium channel; O88943; B-score at 10 µM; 310,000 tested, 0.54% active; CHO-K1 KCNQ2, FluxOR thallium flux fluorescence; active compounds read high;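 active = fluorescence ratio B-score at least 3 SD of library B-scores, with initial fluorescence B-score within 3 of them, cut at about 5.3 in these data; same plate scores as AID 2156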;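 note: B-score of peak minus minimum over baseline fluorescence ratio after K+ and Tl+ stimulus; positive B-score means potentiation of KCNQ2 with more thallium influx and brighter signal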
Kir21 conf inh: confirmation of mouse Kir2.1 potassium channel inhibitors; AID 2032; Tl flux remaining, % of negative control (active compounds read low), % at 10 µM; shares compounds with KCNQ2 pot; 2,300 tested, 41% active; Kir2.1-expressing cells, FluxOR thallium flux fluorescence; active compounds read low;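 active = Primary-screen hit whose thallium flux fell at least 3 control SD below untreated wells in both duplicates, with normal baseline fluorescence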;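 note: 0% = blank wells without stimulus and 100% = stimulated no-compound controls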
Target sequence (P35561 whole entry, looked up): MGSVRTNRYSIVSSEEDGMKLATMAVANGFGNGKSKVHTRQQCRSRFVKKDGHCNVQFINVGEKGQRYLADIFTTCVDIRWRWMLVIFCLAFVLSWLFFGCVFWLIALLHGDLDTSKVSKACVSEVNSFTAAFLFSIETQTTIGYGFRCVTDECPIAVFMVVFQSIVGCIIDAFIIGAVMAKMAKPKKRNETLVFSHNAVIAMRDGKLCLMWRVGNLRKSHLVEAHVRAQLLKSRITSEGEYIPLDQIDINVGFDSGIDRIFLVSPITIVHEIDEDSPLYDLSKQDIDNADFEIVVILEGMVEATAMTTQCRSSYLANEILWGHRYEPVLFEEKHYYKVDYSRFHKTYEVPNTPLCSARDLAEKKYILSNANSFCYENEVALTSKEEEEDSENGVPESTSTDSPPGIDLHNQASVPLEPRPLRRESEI
HEK293 ctr: counter-screen for Kir2.1 inhibitors: effect in parental HEK293 cells | shares compounds with KCNQ2 pot | FluxOR thallium flux fluorescence; 0% = unstimulated blank wells | FluxOR signal as % of negative control (100 = no effect), % at 10 µM | 2,300 tested, 19% active | AID 2105;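 active = dye signal at least 3 control SD above or below untreated wells in both duplicates, raw fluorescence within 3, either direction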;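 note: percent is based on the flux ratio of peak minus minimum fluorescence over baseline F0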
CHO-K1 Tl ctr: counter-screen for KCNQ2 potentiators: effect in parental CHO-K1 cells; shares compounds with KCNQ2 pot; FluxOR thallium flux fluorescence; zero = vehicle mean+3SD, 100% = vehicle-minus-blank window; activity increase over 3SD of controls, % at 10 µM; 1,200 tested, 43% active;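 active = signal rise of at least 3 SD above the untreated control mean, in both duplicate wells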;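 note: counter screen of KCNQ2 potentiator hits so any rise reflects channel-independent effects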
KCNQ1 sel pot: selectivity of KCNQ2 potentiators: effect on human KCNQ1; activation over 3SD threshold, % at 10 µM; AID 2283; shares compounds with KCNQ2 pot; CHO KCNQ1 stable, FluxOR thallium flux fluorescence; beyond 3SD, as % of vehicle-control signal; 1,200 tested, 28% active;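 active = fluorescence ratio rise of at least 3 SD of vehicle wells above their mean, in both replicate wells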;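 note: 0% = vehicle mean plus 3 SD and 100% = vehicle minus unstimulated blank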
KCNQ2 pot confirm: confirmation of rat KCNQ2 potassium channel potentiators; CHO-KCNQ2 cells, FluxOR thallium flux fluorescence; 1,200 tested, 68% active; shares compounds with KCNQ2 pot; AID 2287; potentiation, less the hit threshold, % at 10 µM;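 active = fluorescence ratio rising 3 SD or more over the vehicle control mean in both replicates, plus primary screen hit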;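 note: peak minus minimum thallium fluorescence divided by baseline after K/Tl stimulus; 0% = vehicle mean plus 3 SD and 100% = vehicle minus unstimulated blank difference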
Kir2-1 sel: selectivity of KCNQ2 potentiators: effect on mouse Kir2.1. shares compounds with KCNQ2 pot. HEK293 Kir2.1, FluxOR thallium flux fluorescence. 1,200 tested, 2% active. activity over 3SD threshold, % at 10 µM. AID 2345;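 active = fluorescence ratio rise of at least 3 SD above the vehicle-control mean, seen in both replicates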;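 note: 0% = vehicle mean plus 3 SD and 100% = vehicle minus no-stimulus blank window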
KCNQ2 W236L MoA: rat KCNQ2 W236L mutant potentiation by KCNQ2 potentiators; shares compounds with KCNQ2 pot; CHO KCNQ2-W236L, automated patch clamp current; current increase over 3SD of negative controls (%), active compounds read high, % at 25 µM; 940 tested, 10% active; AID 2558;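 active = current increase at least 3 SD of the untreated controls above them in both duplicate recordings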
* marks the source's active call; other numbers are inactive results; i = inactive; . = no result given.

SMILES	KCNQ2 inh	KCNQ2 pot	Kir21 conf inh	HEK293 ctr	CHO-K1 Tl ctr	KCNQ1 sel pot	KCNQ2 pot confirm	Kir2-1 sel	others
Cc1cccc(N2CCN(C(=O)CCC(=O)N3CC(C)Oc4ccc(C)cc43)CC2C)c1 (stereo not drawn)	i	.	.	.	.	.	.	.
COc1cc2nc(Nc3ccc(F)cc3)nc(N)c2cc1OC	i	0.07	42%*	i	.	.	.	.
CCC1(C)Cc2ccccc2-c2[nH]c(=S)[nH]c(=O)c21 (stereo not drawn)	i	1.2	.	.	.	.	.	.
Cc1ccc(C(=O)Nc2ccc(Cl)cc2C)c(Cl)c1	i	.	.	.	.	.	.	.
CCN(c1nc(C)cc(OC)n1)S(=O)(=O)c1ccccc1	i	.	56%*	74%*	.	.	.	.
COc1ccc(OC)c(/C=C/c2ccc3cccc(O)c3n2)c1	i	0.39	.	.	.	.	.	.
CN(C)c1ccc(/C=C/c2ccc3ccccc3[n+]2C)cc1	i	.	i	i	.	.	.	.
CCCOC(=S)NC(=O)c1sc2ccccc2c1Cl	i	20*	i	312%*	22*	-12	55*	-12	KCNQ2 W236L MoA=i
CCC1CN(C(=O)N2CCC(C(=O)NCc3cc(OC)c(OC)c(OC)c3)CC2)c2ccccc2O1 (stereo not drawn)	i	.	.	.	.	.	.	.
COCCCNCCCCOc1c(Cl)cc(C)cc1Br	i	.	44%*	i	.	.	.	.
Nn1c(Cc2ccccc2)nc2cc(Cl)ccc2c1=O	i	.	.	.	.	.	.	.
O=C(N/N=C/c1c[nH]c2ccccc12)c1sc2ccccc2c1Cl	i	.	.	.	.	.	.	.
Fc1ccc(-c2cc(C(F)(F)F)nc(-n3cccn3)n2)cc1	i	.	.	.	.	.	.	.
C[C@H](NCc1c[nH]c2ccccc12)c1ccccc1	i	.	.	.	.	.	.	.
Oc1c(Cl)cc(Cl)cc1/C=N/c1nccs1	i	9.1*	i	i	-18	126*	34*	-22	KCNQ2 W236L MoA=14%*
CC(C)c1ccccc1OCC(=O)Nc1cc(S(=O)(=O)N2CCOCC2)ccc1N1CCCC1	i	.	.	.	.	.	.	.
COc1ccc(NC(C)=O)cc1NC(=O)C1CCN(C(=O)Nc2ccccc2)CC1	i	2.2	.	.	.	.	.	.
CC(=O)c1cc(C(=O)N2CCCC(C(=O)c3ccc(Cl)cc3)C2)cs1 (stereo not drawn)	i	.	.	.	.	.	.	.
CCCCCCCn1c(=N)n(CC(=O)c2ccco2)c2ccccc21	i	1.2	56%*	i	.	.	.	.
CCOC(=O)C1=C(C)NC(=O)CC1c1cc(OC)c(OC)cc1Br (stereo not drawn)	i	1.1	.	.	.	.	.	.
CCCCN(c1ccccc1)S(=O)(=O)N(C)C	i	.	.	.	.	.	.	.
CCn1c(=O)n(CC)c2cc(NC(=O)C(C)c3ccccc3)c(Br)cc21 (stereo not drawn)	i	22*	i	i	-8	-24	95*	-24	KCNQ2 W236L MoA=i
Nc1nc(SCC(=O)Nc2ccc(Oc3ccccc3)cc2)n[nH]1	i	4	.	.	.	.	.	.
O=C1NC(c2ccccc2)=C(c2nc3ccccc3s2)C(c2ccc(F)cc2)N1 (stereo not drawn)	i	8.7*	i	i	74*	-2	21*	-28	KCNQ2 W236L MoA=34%*
O=C(NN1C(=O)C2C(c3ccccc3)C=CC(c3ccccc3)C2C1=O)c1ccncc1 (stereo not drawn)	i	6.5*	i	i	-1	-7	72*	-41	KCNQ2 W236L MoA=i
CCOc1ccc(Nc2nc(N)c3ccccc3n2)cc1	i	0.08	50%*	i	.	.	.	.
COc1cc(/C=C2/SC(=S)NC2=O)ccc1OS(=O)(=O)c1ccc(C)cc1	i	40*	i	i	0.8*	-20	-23	-50	KCNQ2 W236L MoA=i
CCOc1ccc(NC(=S)NC(=O)c2ccco2)cc1	i	7.8*	i	163%*	-8	38*	23*	-19	KCNQ2 W236L MoA=i
COCc1cc(C(C)=O)ccc1OCC(=O)Nc1ccc(NC(C)=O)cc1	i	.	.	.	.	.	.	.
